HDAC3 inhib: HDAC3 deacetylase inhibitors, primary screen, biochemical, fluorescence, cell-free homogeneous; recombinant HDAC3, fluorogenic peptide/trypsin coupled; Histone deacetylase 3 (Homo sapiens), O15379; hit rate 0.15% among 320,000; AID 2718, 2010; inhibition, % at 8.3 µM; in the data active = inhibition above about 26%, passing the limit was not always enough; inconclusive = no clear call, values can overlap the other calls
IDE cell inh: human IDE inhibitors in live cells, primary screen, fluorescence polarization, HEK cells, FAbetaB substrate | Insulin-degrading enzyme (Homo sapiens), P14735 | inhibition, % at 5.59 µM | hit rate 0.41% among 320,000 | AID 434962, 2010 | FAbetaB cleavage;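 active = percent inhibition above the average of all tested compounds plus 3 SD, set per screening campaign, cut at about 16% in these data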;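 note: IDE supplied by intact live HEK cells; FP after avidin binding of uncleaved biotin substrate so inhibition keeps polarization high; 0% = DMSO wells and 100% = 60 µM reference IDE inhibitor Ii1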
Target sequence (P14735 whole entry, looked up): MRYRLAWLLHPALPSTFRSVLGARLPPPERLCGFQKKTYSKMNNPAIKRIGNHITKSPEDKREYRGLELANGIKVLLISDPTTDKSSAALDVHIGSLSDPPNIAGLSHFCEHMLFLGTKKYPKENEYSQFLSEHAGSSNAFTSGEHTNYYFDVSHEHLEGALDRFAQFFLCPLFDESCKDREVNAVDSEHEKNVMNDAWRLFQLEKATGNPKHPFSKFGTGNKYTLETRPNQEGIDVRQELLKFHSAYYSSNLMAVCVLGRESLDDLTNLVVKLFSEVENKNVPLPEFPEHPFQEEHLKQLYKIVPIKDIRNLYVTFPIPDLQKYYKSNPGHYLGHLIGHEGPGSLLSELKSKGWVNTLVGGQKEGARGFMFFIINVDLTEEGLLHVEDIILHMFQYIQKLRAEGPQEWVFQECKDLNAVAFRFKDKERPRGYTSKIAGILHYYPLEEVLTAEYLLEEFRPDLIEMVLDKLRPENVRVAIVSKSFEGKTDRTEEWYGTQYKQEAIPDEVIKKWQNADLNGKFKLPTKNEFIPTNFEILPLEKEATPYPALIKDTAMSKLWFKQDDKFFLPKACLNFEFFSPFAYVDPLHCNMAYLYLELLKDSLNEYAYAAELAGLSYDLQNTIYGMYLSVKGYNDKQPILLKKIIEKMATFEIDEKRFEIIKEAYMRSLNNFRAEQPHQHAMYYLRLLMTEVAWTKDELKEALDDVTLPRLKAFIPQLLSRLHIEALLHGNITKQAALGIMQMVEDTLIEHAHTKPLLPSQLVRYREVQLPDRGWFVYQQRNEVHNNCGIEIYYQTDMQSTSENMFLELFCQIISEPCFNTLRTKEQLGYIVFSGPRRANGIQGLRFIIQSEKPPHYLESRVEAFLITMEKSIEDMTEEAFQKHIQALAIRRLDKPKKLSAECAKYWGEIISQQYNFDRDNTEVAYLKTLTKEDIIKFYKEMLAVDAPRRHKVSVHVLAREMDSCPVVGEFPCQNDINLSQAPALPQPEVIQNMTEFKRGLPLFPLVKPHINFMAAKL
IDE cell activ: human IDE activators in live cells, primary screen, fluorescence polarization, HEK cells, FAbeta-B substrate | FAbeta-B cleavage; 0% vehicle, 100% cell-free pure enzyme wells | activation, % at 5.96 µM | hit rate 0.073% among 340,000 | AID 493087, 2011;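 active = activation above the mean of all tested compounds plus 3 SD, set per screening campaign, cut at about 17% in these data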
LANA-H2A inh: blockers of LANA interaction with H2A/H2B – biochemical, FP readout, HTS, primary screen | AID 2629, 2010 | hit rate 0.6% among 320,000 | Protein LANA1 (Human herpesvirus 8 type P (isolate GK18)), Q9QR71 | inhibition, % (test concentration not listed) | cell-free LANA-H2A/H2B peptide, fluorescence polarization; in the data active = inhibition mostly above about 10%, no sharp cut-off; inactive = mostly below about 6.7%
Mot1-301 SUMO: yeast Mot1-301 growth rescue at high temperature, primary screen, SUMOylation pathway inhibitor project, S. cerevisiae, ATP luminescence, 38.5C. S. cerevisiae Mot1-301 growth rescue; percent above DMSO median, 100 means doubled. AID 2716, 2010. hit rate 1% among 320,000. growth rescue, % at 18.8 µM;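 active = every valid replicate shows activation above 250% relative to neutral control wells; inactive = the rest, any valid replicate at or below 250%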;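 note: OY570 slx delta 5 strain wells were the positive control but not used for scaling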
Active calls of the source: *; i = inactive; ? = inconclusive; / = no result shown; + = active, no number. This is a sample that favours compounds with a hit; in the whole collection about 2.1% have one here.

SMILES	HDAC3 inhib	IDE cell inh	IDE cell activ	LANA-H2A inh	Mot1-301 SUMO
Cc1ccc(Nc2nnc(SCC(=O)c3c(N)n(C4CC4)c(=O)[nH]c3=O)s2)cc1C	1.4	-2.7	3.1	+	-11.2
Cc1ccc(S(=O)(=O)NCCC(=O)NNc2c(F)c(F)cc(F)c2F)cc1	0.8	4.5	-0.3	2.3	0.5
CCCCc1ccc(-c2nc(N)n[nH]2)cc1	-4.9	-0.5	1.7	-5.6	839.6*
COc1ccc(Cl)cc1NC(=O)Cn1c(C)csc1=O	-2.6	-3.0	2.0	1.9	21.1
CCCS(=O)(=O)C(=C1NCCO1)S(=O)(=O)CCC	-0.3	-5.1	0.9	-2.0	350.9*
Cc1ccccc1Nc1nnc(SCc2cc([N+](=O)[O-])cc3c2OCOC3)s1	3.4	7.0	7.2	23.9*	5.1
COc1ccc(-c2nc(C#N)c(NCCCN(C)C)o2)cc1OC	-95.3	2.1	3.3	3.9	306.4*
Nc1nc(-c2ccco2)nn1C(=O)c1cccnc1	18.4	-2.0	9.0	3.8	9.7
COc1ccc(/C=C(\NC(=O)c2ccccc2)C(=O)NC2CCS(=O)(=O)C2)cc1 (stereo not given)	-0.2	-8.5	-6.8	1.4	269.0*
O=C(CCCOc1ccccc1)Nc1ccc(Cl)c(S(=O)(=O)N2CCOCC2)c1	-8.1	0.3	-3.1	0.6	7.4
CN(C(=O)c1ccc2c(c1)OCO2)C1(C)CCS(=O)(=O)C1 (stereo not given)	-8.3	8.4	8.1	14.2*	77.6
O=C(/C=C/c1ccc(Cl)cc1)Nc1ccc(N2CCCCC2)cc1	2.9	2.7	40.5*	1.2	0.9
CC1CCN(S(=O)(=O)c2nnc(NC(=O)COc3ccccc3)s2)CC1	2.7	-1.4	1.7	2.0	292.5*
CN(C)CCNc1nc(S(=O)(=O)c2ccccc2)c(Cl)s1	-2.0	9.9	-1.8	-2.2	355.4*
O=C(NCC(c1cccs1)N1CCOCC1)c1ccc(Cl)nc1 (stereo not given)	1.9	6.3	-1.0	1.7	5.5
CC1Sc2ccc(S(=O)(=O)CCC(=O)N3CCN(c4cccc(Cl)c4)CC3)cc2NC1=O (stereo not given)	1.6	2.9	1.6	30.4*	-19.5
FC(F)(F)c1cc(CCN2CCNC[C@@H]2CC2CCCCC2)cc(C(F)(F)F)c1	?	-3.5	22.9*	10.8	29.9
N#Cc1sc(NCc2ccccn2)nc1Cl	-0.4	1.7	-3.5	-0.2	17.8
CN(C)c1ccc(C=C2C(=O)OC(C)(C)OC2=O)cc1	-2.3	-3.1	2.5	-10.7	-3.2
O=C(N/N=C\c1c(O)ccc2ccccc12)c1cncc(Br)c1	-6.7	10.9	47.4*	-29.1	-8.1
CCOc1ccc2[nH]c3c(N4CCC5(CC4)OCCO5)ncnc3c2c1	-8.1	7.8	/	-0.9	-1.0
O=S(=O)(NC1CCCCC1Sc1ncccn1)c1ccccc1 (stereo not given)	0.0	9.7	-1.2	12.7*	-4.9
Cc1cccc(N2C(=O)CN(Cc3cccs3)C2=S)c1	1.3	6.7	2.2	+	8.7
CCCCn1nc(C(=O)NCC(=O)Nc2c(C)cccc2C)c2ccccc2c1=O	4.2	0.6	-4.5	+	4.3
CN(C)c1ccc(NS(=O)(=O)c2ccc(Cl)cc2)cc1	4.1	-1.1	2.5	1.8	3.0
SMILES	HDAC3 inhib	IDE cell inh	IDE cell activ	LANA-H2A inh	Mot1-301 SUMO
COc1ccc(C(=O)N/N=C/c2cc3ccccc3[nH]c2=O)cc1	-9.3	0.4	29.7*	2.4	291.6
C/C(=N\NC(N)=O)c1ccc(Cl)s1	3.8	-1.8	-0.4	1.7	-26.1
O=C(N=C1SC2CS(=O)(=O)CC2N1c1ccc(F)cc1)C1CCCCC1 (stereo not given)	0.7	-4.2	9.2	-4.7	0.8
COc1ccccc1N1CCN(C2CC(=O)N(c3ccc(F)cc3)C2=O)CC1 (stereo not given)	0.5	0.3	-0.6	0.5	-9.6
C=CCNC(=O)/C(C#N)=C/c1c(N(Cc2ccccc2)Cc2ccccc2)nc2ccccn2c1=O	-9.2	-4.0	1.4	3.2	-8.0
Cc1ccc(NC(=O)CN(C)C(=O)Cn2ncc(Cl)c(Cl)c2=O)cc1	4.2	4.4	1.7	+	-3.2
Cc1n[nH]c(=O)c2c(NC(=O)COC(=O)Cc3c(F)cccc3Cl)oc(C)c12	2.4	9.5	5.1	0.5	-5.0
CCCCCC1C/C(=N\O)C=C(C)C1C(=O)OC (stereo not given)	0.7	-4.5	/	0.5	308.9*
O=C(NCCc1ccccc1)c1cccc([N+](=O)[O-])c1	3.6	0.3	-2.4	6.1	514.0*
O=C(c1cc(Br)ccc1Cl)N1CCCC1	-0.3	6.4	6.5	11.1*	-6.7
COc1ccc(C(=O)Nc2nnc(S(=O)(=O)Cc3ccc(F)cc3)s2)cc1	2.9	3.2	2.4	17.9*	14.7
C[C@@H]1COC(=O)[C@H](NC(=O)OCC2c3ccccc3-c3ccccc32)C/C=C\C[C@@H](CC(=O)N[C@H](CO)Cc2ccccc2)C(=O)N1	3.7	7.4	-3.6	-2.4	-10.4
CCOc1cc2c(cc1OCC)C(C(=O)O)C(c1cc(Br)c(O)c(OC)c1)N(C)C2=O (stereo not given)	0.6	1.2	-5.6	14.6*	-10.1
NS(=O)(=O)c1cc2c(cc1Cl)NC=NS2(=O)=O	0.0	8.1	5.6	12.9*	2.9
COc1cccc(CN2CC(C(=O)NCC3CCOCC3)CCC2=O)c1 (stereo not given)	1.0	0.7	-0.8	2.1	-4.0
COCCCn1c(=O)cc(C)[nH]c1=S	0.1	1.0	3.4	14.5*	3.5
O=C(/C=C/c1ccccc1)Nc1ccc(N2CCCCC2)cc1	2.2	3.1	-7.7	2.9	29.8
O=C(CS)Nc1ccc2ccccc2c1	0.2	17.3*	-13.1	0.1	-5.0
Cc1cnc(NC(=O)C2CC(=O)N(c3ccc4c(c3)OCCO4)C2)s1 (stereo not given)	-8.8	0.3	3.8	4.1	-1.8
O=C(C1CC(=O)N(c2ccccc2F)C1)N1CCOCC1 (stereo not given)	-9.5	-2.6	1.6	-3.0	2.6
Cc1nn(CC(=O)NC(C)C(C)C)c(C)c1S(=O)(=O)N1CCCCC1 (stereo not given)	/	/	5.4	/	/
O=C(NNC(=O)c1ccncc1)Nc1cccc([N+](=O)[O-])c1	-1.3	1.5	0.9	-1.2	430.3*
C=CCC[C@H](Cc1ccc(F)cc1)C(=O)OC[C@@H](NC(=O)[C@H](CC=C)CC(=O)NCCO)c1ccccc1	2.6	3.4	4.4	1.2	6.6
Nc1cc(N)nc(SCC(=O)Nc2ccccc2N2CCOCC2)n1	-9.6	5.8	3.7	14.5*	64.7
CC(=O)C1=C(C)Nc2ncnn2C1c1cccc(O)c1 (stereo not given)	-0.7	2.1	0.9	0.2	335.9*
